Data on seven compounds can be found in PubChem BioAssay (NCI).

Molecules are shown by their SMILES. About 83,000 compounds went through this panel and 20% of them were active in at least one assay; those are over-represented in the sample as a whole.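 Percent growth is the endpoint: 0 to 100 indicates growth inhibition (40 means 60% inhibition), 0 means no net growth, and negative values indicate cell death.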 A number with no mark means an inactive call. Active and inactive are the calls of the source. Rule for the calls: active = growth percent below 10; inactive = the rest.

Assay in all cases: NCI-60 one-dose screen, 48 h (100 = growth as untreated, 0 = no growth, -100 = all killed)
What all share (conditions): 10 µM unless noted

The subject of assay [1] is SK-MEL-2 melanoma.
Assay [2] relates to EKVX NSCLC.
For assay [3], the system named is SN12C renal.
The subject of assay [4] is UO-31 renal.
In assay [5] the test system is TK-10 renal.
The test system of assay [6] is ACHN renal.
Assay [7] relates to CAKI-1 renal.
Assay [8] concerns A498 renal.
The subject of assay [9] is CCRF-CEM leukemia.
In assay [10] the test system is MOLT-4 leukemia.
Assay [11] relates to SR leukemia.
In assay [12] the test system is RPMI-8226 leukemia.
The test system of assay [13] is OVCAR-8 ovarian.
For assay [14], the system named is OVCAR-5 ovarian.
For assay [15], the system named is OVCAR-4 ovarian.
For assay [16], the system named is SK-OV-3 ovarian.
Assay [17] deals with IGROV1 ovarian.
Assay [18] concerns OVCAR-3 ovarian.
In assay [19] the test system is HS 578T breast.
The test system of assay [20] is NCI/ADR-RES ovarian.

Regarding `Fc1ccc2[nH]cc(SSc3c[nH]c4ccc(F)cc34)c2c1`, the growth was 62.8% in [1]; 14.2% in assay [2]; 65.1% in [3]; 21.5% in assay [4]; 84.6% in [5]; 55.1% in [6]. Further, the growth is 32.6% in assay [7]; 35% in [8]; 15.9% in assay [9]; 14% in [10]; -29.4% (active) in [11]; -14% (active) in assay [12]. The growth was 40.5% in [13]; 46.8% in assay [14]; 46.6% in [15]; 95.2% in assay [16]; 77.8% in [17]; 50.5% in assay [18]. Moreover, the growth in assay [19] was -29.2% (active); in assay [20], 17.4%.
With `CCN1CCC2(CC1)NC(=O)c1c(c3ccc(Cl)c(Cl)c3n1C)C2C#N` (stereo not given), the growth was 21.4% in assay [1]; 68.8% in [2]; 49.4% in [3]; 43% in [4]; 54.5% in [5]; 45.6% in [6]. In addition, the growth in assay [7] is 37.3%; in [8], 3.01% (active); in [9], 39.5%; in [10] it was 24.4%; in [11], 26.5%; in assay [12], 16.6%. For the same compound, the growth in assay [13] was 76.9%; in assay [14], 74.3%; in assay [15] it was 63.8%; in [16], 87.6%; in assay [17], 55.8%; in assay [18], 56.2%. For the same compound, the growth in assay [19] was 53.8%; in assay [20], 63.4%.
Consider `Cc1ccc2c(C(C[N+](=O)[O-])c3ccccc3F)c(-c3ccccc3)[nH]c2c1` (stereo not given), for which the growth in [1] is 15.4%; in assay [2], 56.3%; in [3], 54.5%; in assay [4], 47.5%; in [5], 70.6%; in assay [6], 48.5%. In addition, the growth in assay [7] was 32.9%; in assay [8] it was 32.5%; in [9] it was 28.6%; in assay [10], 25.9%; in [11], 25.8%; in assay [12], 51.5%. Moreover, the growth was 56.5% in assay [13]; 74.4% in assay [14]; 65.7% in assay [15]; 31.5% in assay [16]; 32% in assay [17]; 13.2% in assay [18]. Besides, the growth in assay [19] is 33.8%; in [20] it was 23.9%.
Consider `O=C1C=C(OCC=C(Cl)Cl)C(=O)c2ccccc21`, for which the growth in assay [1] was 69.8%; in assay [2] it was 93.3%; in assay [3], 84.5%; in assay [4] it was 59%; in assay [5], 122%; in assay [6], 64%. Also, the growth was 93.4% in [7]; 97.7% in assay [8]; 28.7% in assay [9]; 71% in assay [10]; 51.6% in assay [11]; 45.6% in assay [12]. For the same compound, the growth in [13] was 71.5%; in [14], 116%; in [15], 15.9%; in assay [16], 102%; in assay [17], 75.6%; in [18], 32.2%. For the same compound, the growth in assay [19] was 55.5%; in [20] it was 33.8%.
As for `O=C1c2cc3c(cc2-c2c1c1ccc(F)cc1c(=O)n2C[C@H](O)[C@H](O)[C@H](O)CO)OCO3`, the growth in assay [1] is -33.4% (active); in assay [2], 5.59% (active); in assay [3], -18% (active); in assay [4] it was -55.2% (active); in assay [5] it was -25.7% (active); in [6], -53.8% (active). Also, the growth in assay [7] is -20.6% (active); in assay [8], -85.7% (active); in [9], 2.16% (active); in assay [10], -12.3% (active); in assay [11], -8.53% (active); in [12], -12.9% (active). Besides, the growth was -3.45% (active) in assay [13]; -20.6% (active) in assay [14]; 5.07% (active) in [15]; -30.3% (active) in [16]; 7.16% (active) in assay [17]; -17% (active) in assay [18]. In addition, the growth in assay [19] is -8.24% (active); in assay [20], -23.8% (active).
As to `Cc1ccc(C2Oc3ccccc3C3CC(c4cccs4)=NN32)cc1` (stereo not given), the growth in assay [1] is 98.2%; in assay [2], 80.9%; in [3], 92.5%; in [4], 65.3%; in [5], 108%; in assay [6], 98.7%. For the same compound, the growth in assay [7] is 82.3%; in assay [8], 107%; in [9], 95.3%; in [10] it was 97.5%; in [11] it was 102%; in assay [12], 95.3%. The growth in assay [13] was 99.7%; in assay [14], 102%; in assay [15] it was 93.6%; in [16] it was 90.1%; in assay [17] it was 80.2%; in assay [18], 100%. For the same compound, the values for the growth in assay [19] and in [20] were 86.7% and 96.6%, respectively.
Consider `Cc1nn(-c2ccc(F)cc2)c2ncnc(Oc3ccc(NC(=O)Nc4ccc(Cl)c(C(F)(F)F)c4)cc3)c12`, for which the growth is 102% in assay [1]; 105% in [2]; 95.1% in assay [3]; 100% in [4]; 104% in [5]; 102% in assay [6]. Moreover, the growth in assay [7] is 95.3%; in assay [8], 99.2%; in [9], 102%; in [10], 104%; in [11] it was 110%; in [12] it was 98.7%. Further, the growth in [13] was 96.5%; in assay [14], 99.3%; in [15], 110%; in [16] it was 92.6%; in assay [17], 102%; in [18] it was 114%. Also, the growth in assay [19] was 91%; in [20] it was 98.5%.
